# For some of these results: Entries with a potency or affinity are not part of this list.
# Assays:
# Design in all cases: scale not given: direction of the effect not stated beside the values
# [1] = target: Protein translocase subunit SecA (Escherichia coli (strain K12)) (UniProt P10408); assay: Assay to Identify E. coli SecA ATPase Inhibitors; format: functional; conditions: 30 µM
# [2] = target: T1, Ubiquitin-activating enzyme e1, putative (Leishmania donovani (strain BPK282A1)) (UniProt E9BSI1); assay: Leishmania donovani Ubiquitin Activating Enzyme (LdE1); format: functional; conditions: 30 µM
# T1 sequence (whole entry): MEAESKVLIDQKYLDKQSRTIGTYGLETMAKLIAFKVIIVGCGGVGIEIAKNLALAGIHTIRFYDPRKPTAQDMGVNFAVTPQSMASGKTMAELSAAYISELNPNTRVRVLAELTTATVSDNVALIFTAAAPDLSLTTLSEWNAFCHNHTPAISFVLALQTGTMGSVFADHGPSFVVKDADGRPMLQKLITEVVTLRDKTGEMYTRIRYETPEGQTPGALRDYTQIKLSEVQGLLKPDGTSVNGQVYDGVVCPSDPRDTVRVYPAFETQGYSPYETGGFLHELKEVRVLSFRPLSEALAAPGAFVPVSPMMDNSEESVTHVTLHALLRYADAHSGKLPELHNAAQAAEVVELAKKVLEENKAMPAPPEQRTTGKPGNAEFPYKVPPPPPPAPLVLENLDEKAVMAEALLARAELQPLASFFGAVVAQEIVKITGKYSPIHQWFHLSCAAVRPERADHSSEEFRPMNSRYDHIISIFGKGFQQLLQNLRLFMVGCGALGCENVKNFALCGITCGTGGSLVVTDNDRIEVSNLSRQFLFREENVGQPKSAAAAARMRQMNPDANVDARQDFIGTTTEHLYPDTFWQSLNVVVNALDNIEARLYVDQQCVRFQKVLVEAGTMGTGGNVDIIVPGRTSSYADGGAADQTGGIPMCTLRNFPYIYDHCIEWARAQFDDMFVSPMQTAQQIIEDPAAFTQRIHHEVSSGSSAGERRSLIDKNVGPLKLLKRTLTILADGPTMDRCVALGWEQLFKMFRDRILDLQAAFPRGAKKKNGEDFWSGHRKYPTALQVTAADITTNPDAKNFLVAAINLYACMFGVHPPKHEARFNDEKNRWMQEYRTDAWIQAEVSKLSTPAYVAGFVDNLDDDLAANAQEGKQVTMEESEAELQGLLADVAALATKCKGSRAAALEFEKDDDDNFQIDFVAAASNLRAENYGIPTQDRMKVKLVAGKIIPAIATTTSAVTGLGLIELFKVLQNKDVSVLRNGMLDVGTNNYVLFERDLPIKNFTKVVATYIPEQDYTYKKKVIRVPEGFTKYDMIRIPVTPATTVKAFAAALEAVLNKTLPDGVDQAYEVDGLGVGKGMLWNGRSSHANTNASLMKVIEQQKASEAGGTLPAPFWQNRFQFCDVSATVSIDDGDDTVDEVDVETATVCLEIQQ
# [3] = target: Sialic acid-binding Ig-like lectin 9 (Homo sapiens) (UniProt Q9Y336); assay: Hs-Siglec9 ALPHAscreen SOP 20170721; conditions: 10 µM
# Sequence of Sialic acid-binding Ig-like lectin 9 (Homo sapiens) (Q9Y336 whole entry): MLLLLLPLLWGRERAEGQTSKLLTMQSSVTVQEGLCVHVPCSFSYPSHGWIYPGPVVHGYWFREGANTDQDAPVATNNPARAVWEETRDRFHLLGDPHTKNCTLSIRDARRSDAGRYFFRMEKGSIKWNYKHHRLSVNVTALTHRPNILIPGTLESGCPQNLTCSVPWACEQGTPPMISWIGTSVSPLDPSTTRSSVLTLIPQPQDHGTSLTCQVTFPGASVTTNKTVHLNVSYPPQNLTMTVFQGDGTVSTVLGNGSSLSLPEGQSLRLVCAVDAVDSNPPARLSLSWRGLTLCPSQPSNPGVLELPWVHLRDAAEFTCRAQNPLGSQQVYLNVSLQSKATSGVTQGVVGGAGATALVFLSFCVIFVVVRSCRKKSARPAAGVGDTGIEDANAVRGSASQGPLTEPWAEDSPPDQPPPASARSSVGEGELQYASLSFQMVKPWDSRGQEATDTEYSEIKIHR
# [4] = system: Trypanosoma cruzi; assay: Trypanosoma cruzi phosphomannomutase and mannose-1-phosphate guanylyltransferase assay; format: functional; conditions: 10 µM
# [5] = target: T2, Arginase-2, mitochondrial (Homo sapiens) (UniProt P78540); assay: in vitro enzyme assay to detect the production of urea directly proportional to the activity of Arginase II; format: functional; conditions: 33.3 µM; also: in the data most compounds retested in dose-response had high values
# T2 sequence (whole entry): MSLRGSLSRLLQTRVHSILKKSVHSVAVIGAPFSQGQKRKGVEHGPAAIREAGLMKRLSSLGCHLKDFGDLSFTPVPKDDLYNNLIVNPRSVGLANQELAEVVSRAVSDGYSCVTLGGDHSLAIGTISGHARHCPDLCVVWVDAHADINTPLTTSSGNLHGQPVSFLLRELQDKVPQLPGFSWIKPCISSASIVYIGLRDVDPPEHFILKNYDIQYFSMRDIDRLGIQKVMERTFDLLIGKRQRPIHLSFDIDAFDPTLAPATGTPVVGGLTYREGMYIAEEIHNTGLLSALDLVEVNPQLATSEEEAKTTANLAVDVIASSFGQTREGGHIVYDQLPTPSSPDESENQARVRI
# [6] = target: T3, Proteasome subunit beta (Trypanosoma cruzi) (UniProt O96673); assay: Trypanosoma cruzi proteasome chymotrypsin-like activity (TcProtChymo) assay.; also: in the data most compounds retested in dose-response had high values; format: functional; conditions: 9.37 µM
# T3 sequence (whole entry): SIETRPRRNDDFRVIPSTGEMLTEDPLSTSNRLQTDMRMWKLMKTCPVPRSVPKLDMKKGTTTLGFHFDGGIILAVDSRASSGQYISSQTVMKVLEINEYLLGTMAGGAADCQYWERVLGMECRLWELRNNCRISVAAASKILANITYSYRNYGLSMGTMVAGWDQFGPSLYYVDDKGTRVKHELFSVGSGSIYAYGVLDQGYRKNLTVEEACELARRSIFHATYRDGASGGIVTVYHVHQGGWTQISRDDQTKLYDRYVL
# [7] = species: Homo sapiens; assay: To identify inhibition of the IFN signalling (Jak-Stat) pathway via expression of an eGFP reporter gene under the control of an IFN-stimulated response element (ISRE) containing MxA promoter.; format: functional; conditions: 30 µM
# [8] = target: T4, Tyrosyl-tRNA synthetase, putative (Trypanosoma cruzi (strain CL Brener)) (UniProt Q4DSP6); assay: Trypanosoma cruzi tyrosyl tRNA synthetase (TcYRS) _High Tyrosine SOP; format: functional; conditions: 30 µM; also: in the data most compounds retested in dose-response had high values
# T4 sequence (whole entry): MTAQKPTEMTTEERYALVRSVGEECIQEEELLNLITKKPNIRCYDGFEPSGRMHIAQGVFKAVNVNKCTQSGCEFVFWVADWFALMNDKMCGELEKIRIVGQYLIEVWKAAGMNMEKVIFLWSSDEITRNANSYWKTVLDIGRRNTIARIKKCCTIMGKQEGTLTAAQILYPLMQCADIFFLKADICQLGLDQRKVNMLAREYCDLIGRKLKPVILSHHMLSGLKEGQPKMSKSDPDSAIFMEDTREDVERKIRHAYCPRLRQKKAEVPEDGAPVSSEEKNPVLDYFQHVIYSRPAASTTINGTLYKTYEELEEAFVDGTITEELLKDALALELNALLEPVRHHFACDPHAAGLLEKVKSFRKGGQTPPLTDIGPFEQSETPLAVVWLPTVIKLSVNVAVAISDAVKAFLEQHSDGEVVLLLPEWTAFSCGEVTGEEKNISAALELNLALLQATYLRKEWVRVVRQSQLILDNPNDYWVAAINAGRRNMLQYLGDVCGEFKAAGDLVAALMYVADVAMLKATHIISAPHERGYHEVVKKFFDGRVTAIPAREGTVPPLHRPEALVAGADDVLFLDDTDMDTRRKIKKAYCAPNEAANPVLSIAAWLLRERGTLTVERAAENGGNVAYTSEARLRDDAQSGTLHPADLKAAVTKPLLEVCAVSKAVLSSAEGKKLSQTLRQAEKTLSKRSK
# [9] = target: T4, Tyrosyl-tRNA synthetase, putative (Trypanosoma cruzi (strain CL Brener)); assay: Trypanosoma cruzi tyrosyl tRNA synthetase (TcYRS) SOP; format: functional; conditions: 30 µM
# [10] = target: Chromo domain-containing protein 1 (Saccharomyces cerevisiae (strain ATCC 204508 / S288c) (Baker's yeast)) (UniProt P32657); assay: ScCHD-1 Enzyme Inhibition Assay; format: functional; conditions: 30 µM; also: in the data most compounds retested in dose-response had high values
# Sequence of Chromo domain-containing protein 1 (Saccharomyces cerevisiae (strain ATCC 204508 / S288c) (Baker's yeast)) (P32657 whole entry, the tested form may be a part): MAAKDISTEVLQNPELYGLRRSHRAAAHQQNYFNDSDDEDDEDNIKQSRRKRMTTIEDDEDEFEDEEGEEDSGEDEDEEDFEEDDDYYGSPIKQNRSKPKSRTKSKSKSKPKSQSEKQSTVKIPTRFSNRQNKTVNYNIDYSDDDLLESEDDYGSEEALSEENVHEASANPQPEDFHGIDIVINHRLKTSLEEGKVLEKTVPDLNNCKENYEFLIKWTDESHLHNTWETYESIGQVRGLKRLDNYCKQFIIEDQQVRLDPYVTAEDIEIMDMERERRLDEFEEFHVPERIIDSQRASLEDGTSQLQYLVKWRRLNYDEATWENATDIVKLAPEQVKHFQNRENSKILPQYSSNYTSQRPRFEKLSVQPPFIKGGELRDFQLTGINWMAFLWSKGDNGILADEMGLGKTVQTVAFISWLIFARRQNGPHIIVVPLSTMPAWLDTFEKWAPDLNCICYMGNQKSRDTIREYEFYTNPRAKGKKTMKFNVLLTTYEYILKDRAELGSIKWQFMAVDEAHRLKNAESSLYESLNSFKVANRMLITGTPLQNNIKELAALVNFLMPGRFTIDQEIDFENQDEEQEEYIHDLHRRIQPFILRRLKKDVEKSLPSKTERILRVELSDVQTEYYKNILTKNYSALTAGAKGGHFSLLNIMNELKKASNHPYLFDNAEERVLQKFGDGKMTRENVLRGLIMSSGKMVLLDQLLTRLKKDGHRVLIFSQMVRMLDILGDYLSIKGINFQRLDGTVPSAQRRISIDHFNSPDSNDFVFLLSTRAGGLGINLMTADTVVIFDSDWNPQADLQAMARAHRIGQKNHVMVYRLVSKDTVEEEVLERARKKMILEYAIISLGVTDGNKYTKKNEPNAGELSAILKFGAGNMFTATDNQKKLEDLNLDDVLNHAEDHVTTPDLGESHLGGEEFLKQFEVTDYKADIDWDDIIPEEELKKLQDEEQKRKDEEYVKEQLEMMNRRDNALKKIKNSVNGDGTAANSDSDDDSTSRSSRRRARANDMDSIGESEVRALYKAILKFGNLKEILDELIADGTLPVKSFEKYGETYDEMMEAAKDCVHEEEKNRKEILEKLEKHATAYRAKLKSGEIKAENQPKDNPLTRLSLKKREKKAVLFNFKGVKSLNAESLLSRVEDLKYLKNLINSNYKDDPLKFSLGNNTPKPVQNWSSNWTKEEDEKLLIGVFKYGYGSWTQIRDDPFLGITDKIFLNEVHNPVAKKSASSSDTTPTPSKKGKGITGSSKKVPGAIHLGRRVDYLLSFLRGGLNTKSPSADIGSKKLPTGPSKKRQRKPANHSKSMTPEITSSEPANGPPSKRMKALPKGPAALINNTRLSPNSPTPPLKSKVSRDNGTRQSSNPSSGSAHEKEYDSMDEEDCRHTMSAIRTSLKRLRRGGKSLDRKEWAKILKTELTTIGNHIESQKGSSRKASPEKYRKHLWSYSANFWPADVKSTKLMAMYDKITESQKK
# Sequence of Protein translocase subunit SecA (Escherichia coli (strain K12)) (P10408 whole entry): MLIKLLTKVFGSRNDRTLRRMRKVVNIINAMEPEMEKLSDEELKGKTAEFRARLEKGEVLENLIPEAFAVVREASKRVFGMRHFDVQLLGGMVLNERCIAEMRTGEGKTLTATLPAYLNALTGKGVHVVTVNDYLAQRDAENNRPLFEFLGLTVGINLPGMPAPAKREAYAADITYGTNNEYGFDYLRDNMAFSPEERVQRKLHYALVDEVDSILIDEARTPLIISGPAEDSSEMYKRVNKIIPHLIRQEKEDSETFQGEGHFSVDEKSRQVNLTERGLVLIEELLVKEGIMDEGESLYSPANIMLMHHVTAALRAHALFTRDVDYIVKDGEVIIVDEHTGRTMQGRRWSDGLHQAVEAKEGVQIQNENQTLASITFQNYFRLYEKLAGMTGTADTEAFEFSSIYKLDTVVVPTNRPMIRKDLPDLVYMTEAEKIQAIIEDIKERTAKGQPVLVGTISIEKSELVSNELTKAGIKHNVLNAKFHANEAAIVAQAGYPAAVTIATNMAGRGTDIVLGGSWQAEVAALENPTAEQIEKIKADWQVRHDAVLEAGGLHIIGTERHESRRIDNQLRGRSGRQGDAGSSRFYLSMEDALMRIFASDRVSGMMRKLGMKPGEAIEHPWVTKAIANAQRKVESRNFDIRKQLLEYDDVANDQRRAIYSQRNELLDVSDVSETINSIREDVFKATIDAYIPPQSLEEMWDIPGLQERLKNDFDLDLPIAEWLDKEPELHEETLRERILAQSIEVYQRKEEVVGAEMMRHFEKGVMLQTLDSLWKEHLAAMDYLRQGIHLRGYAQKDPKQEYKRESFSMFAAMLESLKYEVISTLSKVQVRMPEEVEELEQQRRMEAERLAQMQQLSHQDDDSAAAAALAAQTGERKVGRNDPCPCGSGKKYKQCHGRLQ
Structure (SMILES),Percent Effect [1] [%],Percent Effect [2] [%],Percent Effect [3] [%],Percent Effect [4] [%],Percent Effect [5] [%],Percent Effect [6] [%],Percent Effect [7] [%],Percent Effect [8] [%],Percent Effect [9] [%],Percent Effect [10] [%]
O=C1N(CC2CC2)CCC12CCN(c1ncccn1)CC2,2.77,16.9,-4.8,-3,2.74,16.7,12.4,6.76,10,-10.6
Cc1cc(C)n(CCC(=O)N2CCCC(n3cncn3)C2)n1 (stereo not given),-6.39,10.7,6.15,2.01,-3.99,5.68,-5.14,5.79,15.4,-9.86
CC(C)NC(=O)N1CCC2(CC(=O)N(c3cccc(C#N)c3)C2)C1 (stereo not given),-4.66,-16.9,0.438,-3.6,-3.64,9.8,-4.77,-0.526,-35.9,-0.524
Cc1cn[nH]c1C1CCCCN1C(=O)CCN1CCCCCC1 (stereo not given),0.428,4,-1.68,-7.89,1.77,10,10.3,2.12,5,-25
Cc1cc(N2CCC(NC(=O)C3CC3)CC2)nc(-c2ccncc2)n1,-0.846,23.4,0.849,2.98,-1.43,13,9.23,12.8,35.3,-0.543
COCCc1noc(CNC2CCSC2)n1 (stereo not given),-5.2,5.41,11.7,7.66,1.75,9.93,-4.93,5.85,17.1,-3.46
O=C(Cn1cc(-c2ccccc2)ncc1=O)Nc1ccncc1,-7.06,5.41,4.3,-0.097,3.85,20,-4.45,6.92,17.1,90.8
COc1ccc(F)cc1C(C)NC(=O)Cn1ccc(=O)n(C)c1=O (stereo not given),2.28,13,2.06,2.05,5.94,9.82,-0.632,9.8,21.2,-4.5
CCn1nc2c(cc1=O)CN(Cc1nc(-c3ccsc3)no1)CC2,-2.79,0,3.78,-0.282,6.56,4.18,27.8,4.31,6.02,-6.49
c1cc(-c2noc(CN3CCn4c(nnc4C4CC4)C3)n2)co1,-1.2,12.8,1.91,4.04,6.15,2.13,16.4,7.18,10.8,2.97
